Shown are actives, neighbours in structure and some others; about 5.4% of the full set was active somewhere.
HPGD inh: inhibitors of human 15-hydroxyprostaglandin dehydrogenase (HPGD). P15428. purified HPGD, NADH fluorescence kinetic, PGE2 substrate. Potency, µM, hits mostly inhibitors. hit rate 4.3% among 150,000. AID 894; active = well fitted inhibition curve with a large enough effect, not every such curve was filed as active; inconclusive = small, poorly fitted or top-dose-only effect, or another doubt; inactive = no such curve, though single readings can be large or run the other way
Target sequence (P15428 whole entry, looked up): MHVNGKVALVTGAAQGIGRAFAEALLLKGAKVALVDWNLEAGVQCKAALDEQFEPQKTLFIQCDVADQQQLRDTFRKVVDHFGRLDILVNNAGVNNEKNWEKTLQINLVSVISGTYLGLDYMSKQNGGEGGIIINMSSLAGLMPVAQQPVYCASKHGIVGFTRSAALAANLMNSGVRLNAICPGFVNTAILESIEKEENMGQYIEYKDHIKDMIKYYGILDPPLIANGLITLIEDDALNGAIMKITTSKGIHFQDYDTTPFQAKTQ
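20 nM HPGD preincubated 15 min at room temperature with compound in 50 mM Tris-HCl pH 8, 0.01% Tween 20. Started with 1 mM NAD+ and 30 uM prostaglandin E2; NADH fluorescence (360/450 nm) read 5 times over 30-s intervals, last minus first.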
PNC assembly inh: perinucleolar compartment assembly inhibition | activity change (PNC), negative = inhibition, % at 10 µM | hit rate 3.1% among 140,000 | PC3M PTB-GFP, PNC prevalence imaging, 16 h; hits give low values;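 active = readout at or below -70, meaning at least 70% loss of cells showing the perinucleolar compartment, a nuclear body marking cancer cells; inconclusive = readout between -30 and a set limit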
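PC3M cells stably expressing PTB-GFP, 750–1000 cells/well, treated 16 h at 37 °C with compound (23 nl of library stock), in duplicate. After paraformaldehyde fixation and Hoechst stain, imaged at 20x; PNC prevalence scored by image analysis.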
IMPase Li inh: cell-permeable IMPase inhibitors with lithium potentiation | CHO-M1 cells, IP1 TR-FRET (IP-One), carbachol + lithium | Potency, µM (doses to about 59.4 µM), hits mostly inhibitors | hit rate 0.35% among 210,000;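 also: IP1 builds up when IMPase is blocked and the TR-FRET signal falls; nearly all actives have a fitted effect of over 50% in size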
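Readout is a homogeneous TR-FRET IP1 immunoassay (Ex 320, Em 665 and 620), where raised cytosolic IP1 lowers signal. Cells were CHO-M1 treated 30 min at 37C with test compounds plus a little lithium; AC50 values came from Hill-equation fitting.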
12-hLO inh: inhibitors of human 12-lipoxygenase (ALOX12); AID 1452; hit rate 0.12% among 150,000; purified 12-hLO, xylenol orange hydroperoxide absorbance; P18054; Potency, µM (doses to about 57.1 µM), actives largely listed as inhibitors; also: nearly all actives have a fitted effect of over 55% in size
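Purified human 12hLO (150 nM final) was preincubated with compounds for 15 min at room temperature in 25 mM Hepes pH 7.0, 0.01% Triton X-100, then reacted with 40 uM arachidonic acid for 30 min. Hydroperoxide was detected with ferrous iron/xylenol orange.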
IMPase inh: IMPase inhibition in cells; P97697; CHO-M1 cells, IP1 accumulation, HTRF TR-FRET ratio; inhibition (IP1 accumulation), % at 46.1 µM; 120,000 tested, under 10 active; AID 901; active = well fitted curve in the direction sought with a large enough effect in the signal ratio, not every such curve was filed as active; inconclusive = small, poorly fitted or top-dose-only effect, or a change in a side signal; inactive = no such curve, though single readings can be large or run the other way; the % refers to the signal ratio;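 also: cells stimulated with carbachol in lithium chloride buffer; higher means more IMPase inhibition seen as more IP1 and lower FRET ratio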
Target sequence (P97697 whole entry, looked up): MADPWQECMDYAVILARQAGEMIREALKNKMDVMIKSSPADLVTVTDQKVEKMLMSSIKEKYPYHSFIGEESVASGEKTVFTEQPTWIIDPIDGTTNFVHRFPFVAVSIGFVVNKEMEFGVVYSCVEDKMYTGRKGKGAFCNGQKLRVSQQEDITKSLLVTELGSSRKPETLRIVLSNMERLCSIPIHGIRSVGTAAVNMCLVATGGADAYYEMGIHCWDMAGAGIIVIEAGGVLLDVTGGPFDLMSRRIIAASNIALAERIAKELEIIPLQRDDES
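In this qHTS, compounds (final up to 46 uM) act on CHO-M1 cells that are then activated through the M1 receptor with carbachol, in pH 7.4 buffer containing 50 mM LiCl, for 30 min. IP1 accumulation is quantified by the IP-One immunoassay.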
15-hLO-2 inh: 15-hLO-2 (ALOX15B) enzyme inhibition. O15296. purified 15hLO-2, xylenol orange hydroperoxide absorbance. Potency, µM (highest dose often 57.1 µM), most hits filed as inhibitors. hit rate 0.56% among 110,000; also: nearly all actives have a fitted effect of over 60% in size
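Purified human 15hLO-2 (50 nM final) preincubated with compounds 15 min at room temperature in 25 mM Hepes pH 7.5, 0.01% Triton X-100, then 45 uM arachidonic acid added for 90 min; hydroperoxide detected via ferrous/xylenol orange, 573/405 nm absorbance ratio.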
A number is an active result; - = inactive; ? = inconclusive; . = no result shown; [ ] = dose if it differs, or a comment. Unless noted, calls follow the shape of the dose curve; as a rule, active = well fitted curve in the direction sought with a large enough effect; inconclusive = small, poorly fitted or top-dose-only effect, or another doubt; inactive = no such curve, though single readings can be large; an effect the other way counts as inactive or inconclusive.

SMILES	HPGD inh	PNC assembly inh	IMPase Li inh	12-hLO inh	IMPase inh	15-hLO-2 inh
Cc1nnc(NC(=O)c2ccc3c(c2)C(=O)N(CC2CCCO2)C3=O)s1 (centres undefined)	-	-90.0	-	-	-	-
Cc1ccc(NN2C(=O)C=CC2=O)cc1	-	-112.5	-	-	-	.
O=C(O)c1ccc(C(=O)O)c(C(=O)Nc2ccc3c(c2)Cc2ccccc2-3)c1	3.16µM	.	-	-[11.4 µM]	.	-[11.4 µM]
O=C(O)/C=C\C(=O)Nc1cccc2c1-c1ccccc1C2=O	-	.	-	-[11.4 µM]	.	-[11.4 µM]
Cc1ccc(C(=O)N2NC(c3ccc(F)cc3)C3C(=O)N(c4ccc(C)c(C)c4)C(=O)C32)cc1 (centres undefined)	?	-90.4	-	-	.	.
COc1ccc(-c2noc(CCC(=O)Nc3cccnc3)n2)cc1OC	-	-100.0	-	-	-	-
O=C(NCCC1=CCCCC1)c1ccc(=O)oc1	-	-	-	-	-	-
O=S(=O)(Nc1ccc(Cl)cc1Cl)c1cc(Cl)ccc1Cl	?	.	.	-	.	.
CC1(C)Oc2ccc(NC(=O)C3COc4ccccc4O3)cc2O1 (centres undefined)	20µM	-	-	-	-	-
Cc1cc(C)cc(OCC(=O)Nc2ccc3c4c(cccc24)CC3)c1	-	-	-	-	-	-
COc1ccc(-n2c(SCC(=O)N3CCCCC3C)nnc2-c2cccnc2)cc1 (centres undefined)	20µM	-	-	-	-	-
CNC(=S)Nc1cc(C(=O)N2CCCC2)ccc1N1CCCC1	.	.	-	.	.	.
O=C(NCCCN1CCN(CCCNC(=O)c2ccc3c(c2)OCO3)CC1)c1ccc2c(c1)OCO2	-	-	-	-	-	-
Clc1ccc(Nc2ccc(NCc3ccccc3)nn2)cc1	5.6µM	-	-	-	.	.
Cc1cccc(CNc2cc(-c3ccccc3C)ncn2)c1	15.8µM	.	-	-	.	-
CCOC(=O)c1cc(NC(=O)c2ccc(Cl)cc2)c(=O)n2c1oc1ccccc12	.	.	.	.	-	.
O=c1c(-c2ccc(Cl)cc2)nc2cnc(N3CCNCC3)nc2n1Cc1cccs1	.	.	-	.	.	-
Cc1cccc(Nc2nc(-c3cccs3)cs2)n1	-	-105	-	18µM	-	.
COc1ccc(-c2coc3ccc(OC4OC(COC(C)=O)C(OC(C)=O)C(OC(C)=O)C4OC(C)=O)c(OC(C)=O)c3c2=O)cc1 (centres undefined)	-	.	-	-	-	-
CC(Sc1ccccn1)C(=O)Nc1ccccc1 (centres undefined)	28µM	?	-	-	-	-
O=C1CC(C(=O)O)c2ccccc2N1 (centres undefined)	.	-	.	-	-	-
O=C(Nc1nc2nccc(-c3ccccc3)n2n1)c1ccc(F)cc1	-	?	10µM	-	.	.
Cn1c(CSc2nc3ccccc3s2)n[nH]c1=S	-	-	-	-	-	-
Cc1ccc(-n2[nH]c(C)c(/C=N/c3ccccn3)c2=O)cc1	-	-	-	-	-	-
c1ccc(Nc2nc(-c3cccs3)cs2)nc1	-	-	-	-	-	.
SMILES	HPGD inh	PNC assembly inh	IMPase Li inh	12-hLO inh	IMPase inh	15-hLO-2 inh
COCCCNC(=O)c1ccc(Cn2c(=O)c3ccccc3n(CC(N)=O)c2=O)cc1	.	.	.	.	-	.
CC(C)(C)C(=O)Nc1ccccc1C(=O)Nc1ccccn1	-	-100	-	-	-	.
Cc1ccc(CNC(=O)c2ccc(Cn3c(=O)c4ccccc4n(CC(=O)Nc4ccc(C)cc4C)c3=O)cc2)cc1	.	.	.	.	-	.
O=C(Nc1ccc(N2CCCC2)c(Cl)c1)c1ccco1	-	-	-	-	-	-
O=C(NC(=S)N1CCCc2ccccc21)c1ccccc1	-	-	-	-	-	-
CC(=O)NCCNc1ncncc1-c1ccc(N(C)C)cc1	.	.	-	.	.	-
Cc1ccc(NC(=O)C(C)Sc2nnc(-c3cccnc3)n2-c2ccccc2)cc1 (centres undefined)	14µM	?	-	-	-	-
O=C(NCc1ccco1)c1cccc(F)c1	?	-	-	-	-	-
